# Results published in PubChem BioAssay (EPA / NIEHS).
# Values joined by “and” are separate entries in the source; they are usually repeats but may differ in a detail not shown here. Equal values may be shown once. Results filed as inconclusive are left out. More than one record can exist for a structure, and the calls need not agree. Active and inactive are the calls of the source. The calls were made as follows, unless noted: active = hit-call score of the fitted dose curve at least 0.9, where 1 is the maximum; inactive = score below 0.9.
# Experiments:
# [1] = CCTE_Harrill_HTTr_Viability_MCF7: CCTE's 6-hour Cell Viability Assessment for the High-Throughput Transcriptomics (HTTr) Platform, in MCF-7 cells cultured in DMEM + 10% fetal bovine serum, Harrill Lab (AID 2284010)
# How it was run: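 MCF-7 cells in DMEM + 10% FBS, 384-well, exposed 6 h to an eight-point dilution series. Membrane integrity scored by high-content imaging of propidium iodide exclusion; bidirectional fit versus DMSO.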
# [2] = CCTE_Harrill_HTTr_Apoptosis_MCF7: CCTE's 6-hour Apoptosis Assessment for the High-Throughput Transcriptomics (HTTr) Platform, in MCF-7 cells cultured in DMEM + 10% fetal bovine serum, Harrill Lab (AID 2284011)
# How it was run: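 Cells are dosed with test chemicals at eight concentrations and imaged 6 hours later for caspase-3/7 activity using a green fluorogenic detection reagent. Activity is fitted in both directions against DMSO controls.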
# [3] = CCTE_Harrill_HTTr_CellCount_MCF7: CCTE's Cell Proliferation Assessment for the High-Throughput Transcriptomics (HTTr) Platform, Harrill Lab (AID 2284012; active = hit-call score of the fitted dose curve at least 0.9, where 1 is the maximum;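 also: cells exposed to compound for six hours; intended direction is loss of nuclei count meaning fewer cells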)
# How it was run: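 MCF7 cells exposed 6 hours to an eight-point dilution series; Hoechst-stained nuclei counted by high-content imaging. Bidirectional curve fitting against DMSO baseline.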
# [4] = CCTE_Shafer_MEA_dev_firing_rate_mean: CCTE's Neural Network Formation Assay for Mean Firing Rate, Shafer Lab (AID 2284031);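 as to AC50: curve fitted for loss of firing so AC50 reflects decreased mean firing rate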
# How it was run: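 Primary rat cortical neurons on 48-well MEA plates, exposed from plating day 0 with dosing renewed on DIV 5 and 9. Mean well firing rate over active electrodes, recorded days 5, 7, 9, 12, summarised as trapezoidal AUC.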
# [5] = CCTE_Shafer_MEA_dev_per_burst_spike_percent: CCTE's Neural Network Formation Assay for Percent of Spikes in a Burst, Shafer Lab (AID 2284032);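 as to AC50: fitted as a decrease in burst spike percentage below DMSO baseline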
# How it was run: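 Rat primary cortical neurons on 16-electrode MEA wells, dosed from plating day 0 for 12 days with renewal on DIV 5 and 9; spikes-in-bursts percentage averaged over bursting electrodes, collapsed as AUC across days 5, 7, 9, 12; loss direction versus DMSO.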
# [6] = CCTE_Shafer_MEA_acute_burst_number: CCTE's Neural Acute Assay for Single-Electrode Bursts, Shafer Lab (AID 2284013)
# How it was run: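 Spontaneous network activity of primary rat cortical neurons was recorded extracellularly on microelectrode arrays at 37 C, with 40-min periods before and during exposure to 0.03-40 uM compound on DIV 13 or 15.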
# [7] = CCTE_Shafer_MEA_acute_burst_duration_mean: CCTE's Neural Acute Assay for Mean Burst Duration, Shafer Lab (AID 2284014);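 also: hits are decreases in mean burst duration relative to DMSO controls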
# How it was run: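 Read-out is the per-well percent change in mean burst duration (first to last spike within a single-electrode burst) between 40-min recordings before and after compound. Cultures were primary rat cortical neurons on MEAs, dosed at 0.03-40 uM on DIV 13 or 15.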
# [8] = CCTE_Shafer_MEA_acute_per_burst_spike_number_mean: CCTE's Neural Acute Assay for Average Number of Spikes Per Burst, Shafer Lab (AID 2284015);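 also: hits are decreases in mean spikes per burst versus baseline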
# How it was run: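 Read-out: percent change in mean spikes per burst, each well's post-exposure 40-min recording versus its own 40-min baseline. Rat cortical cultures, DIV 13 or 15, compounds 0.03-40 uM; DMSO is negative control, loss-of-signal fitting.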
# [9] = CCTE_Shafer_MEA_acute_interburst_interval_mean: CCTE's Neural Acute Assay for Mean Interburst Interval, Shafer Lab (AID 2284016);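 also: percent change of mean interburst interval versus each well's own pre-dose baseline; curves fitted for decrease in interburst interval relative to DMSO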
# How it was run: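 Rat cortical cultures, DIV 13/15; 20 min equilibration, 40 min baseline, compound 0.03-40 uM, 40 min re-recording, 37 C. Spikes detected at 8x rms noise (300-5000 Hz band-pass). Endpoint: % change in interburst interval, fitted in loss direction vs DMSO.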
# [10] = CCTE_Shafer_MEA_acute_burst_percentage_mean: CCTE's Neural Acute Assay for Percentage of Spikes in a Burst, Shafer Lab (AID 2284017);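 as to AC50: curve fitted for loss of signal so potency reflects decreased burst percentage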
# How it was run: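 Rat cortical cultures, DIV 13/15, 37 C. Spikes detected at 8x rms noise (300-5000 Hz band-pass). Burst spikes/total spikes averaged across electrodes per well; % change post- vs pre-treatment (40 min each), loss-of-signal fit vs DMSO.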
# [11] = CCTE_Shafer_MEA_acute_burst_percentage_std: CCTE's Neural Acute Assay for Standard Deviation of Burst Percentage, Shafer Lab (AID 2284018);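 also: fitted in the negative direction so actives lower burst percentage SD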
# How it was run: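 Value is percent change from baseline in the across-electrode SD of spikes-in-bursts percentage, wells with >/= 10 active electrodes. Acute 40-min exposure to 0.03-40 uM on DIV 13 or 15 rat cortical cultures, recorded at 37 C after 40-min baseline.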
# [12] = CCTE_Shafer_MEA_acute_per_network_burst_spike_number_mean: CCTE's Neural Acute Assay for Average Number of Spikes in a Network Burst, Shafer Lab (AID 2284019);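 as to AC50: curve fitted for loss of signal so actives reduce spikes per network burst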
# How it was run: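 Read-out is mean spike count per network burst, taken as percent change between a 40-min pre-exposure and a 40-min post-exposure recording per well. Rat primary cortical neurons on MEAs at 37 C, DIV 13 or 15; compounds at 0.03-40 uM.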
# [13] = CCTE_Shafer_MEA_acute_per_network_burst_spike_number_std: CCTE's Neural Acute Assay for Standard Deviation of Number of Spikes in a Network Burst, Shafer Lab (AID 2284020);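 also: fitted for decrease in spike-number SD versus DMSO so actives lower it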
# How it was run: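 Spontaneous network activity of primary rat cortical neurons is recorded extracellularly before and after a 40-min compound exposure (0.03-40 uM) at 37 C. The endpoint is the well's percent change in burst spike-number SD.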
# [14] = CCTE_Shafer_MEA_acute_per_network_burst_electrodes_number_mean: CCTE's Neural Acute Assay for Mean Number of Electrodes in a Network Burst, Shafer Lab (AID 2284021);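 also: curves fitted for decreases only so hits reduce electrodes per burst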
# How it was run: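 Cultures of rat cortex neurons were exposed on DIV 13 or 15 to compounds at 0.03-40 uM in at least three wells each. Activity over 40 min before and 40 min after exposure at 37 C gave the percent change in electrodes per network burst.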
# [15] = CCTE_Shafer_MEA_acute_network_burst_percentage: CCTE's Neural Acute Assay for Percentage of Network Bursts, Shafer Lab (AID 2284022);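 also: curves fitted for loss so actives lower network burst percentage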
# How it was run: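 Cortical neurons from rat were grown over microelectrode arrays and used on day 13 or 15 in vitro. Wells with at least 10 active electrodes received test chemical at 0.03-40 uM. Activity during 40 min of exposure was compared with the preceding 40-min baseline.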
# [16] = CCTE_Shafer_MEA_acute_cross_correlation_area: CCTE's Neural Acute Assay for Area of Cross Correlation, Shafer Lab (AID 2284024);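 also: area under pooled inter-electrode spike cross-correlation near zero lag as percent change from own baseline; curves fitted for loss of cross-correlation area so actives lower synchrony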
# How it was run: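 Acute exposure of mature rat cortical networks (day 13 or 15 post-plating) to 0.03-40 uM compound. Spontaneous spiking on MEA, 40 min pre- and post-dose at 37 C.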
# [17] = CCTE_Shafer_MEA_acute_cross_correlation_HWHM: CCTE's Neural Acute Assay for Cross Correlation at Half Width at Half Maximum, Shafer Lab (AID 2284026);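 also: percent change per well from pre-dose baseline in spike cross-correlogram half width; hits are a decrease in cross-correlogram half width relative to DMSO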
# How it was run: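 Primary cortex (rat), MEA, DIV 13/15; compound 0.03-40 uM; 40 min pre + 40 min post at 37 C; spike threshold 8x rms; wells need ≥10 active electrodes; endpoint = % change in cross-correlogram HWHM vs baseline, DMSO negative control.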
# [18] = CCTE_Shafer_MEA_acute_synchrony_index: CCTE's Neural Acute Assay for Synchrony, Shafer Lab (AID 2284027);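 also: network synchrony index of spontaneous spiking in primary rat cortical neurons on MEAs; fitted for loss of signal so actives lower synchrony relative to DMSO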
# How it was run: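 Primary rat cortical neurons on 48-well MEAs, dosed at 0.03–40 uM on DIV 13 or 15. Spikes are recorded for 40 min at 37C before and after exposure, and synchrony index (0–1) is expressed as percent change from baseline per well.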
# [19] = CCTE_Deisenroth_AIME_384WELL_CTox_Active: Cytotoxicity Assessment (CTOX) in CCTE's 384-well Estrogen Receptor Transactivation Assay with AIME metabolic competence (metabolism positive), Deisenroth Lab (AID 2284037; active = hit-call score of the fitted dose curve at least 0.9, where 1 is the maximum;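 also: chemicals first conditioned 2 h by alginate-bound induced rat liver S9 before cells; activity means signal loss indicating cell death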)
# How it was run: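 Cytotoxicity in VM7Luc4E2 breast cells, 24 hour, measured as protease-substrate fluorescence loss, after 2-hour metabolic conditioning with induced rat hepatic S9 in alginate microspheres. Concentrations 0.002 - 200 uM, 10 points, bidirectional fitting.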
smiles,measurement,setting,value
COP(=O)(OC)OC(Br)C(Cl)(Cl)Br (configuration not stated),outcome,[1],inactive
same,outcome,[2],inactive
same,outcome,[3],inactive
same,AC50,[4],7.31 µM (active) and 13 µM (active)
same,AC50,[5],7.85 µM (active) and 19.1 µM (active)
CCOP(=O)(OCC)Oc1cc(C)nc(C(C)C)n1,outcome,[1],inactive
same,outcome,[2],inactive
same,outcome,[3],inactive
same,outcome,[4],inactive
same,outcome,[5],inactive
CN(C)NC(=O)CCC(=O)O,outcome,[1],inactive
same,outcome,[2],inactive
same,outcome,[6],inactive
same,outcome,[7],inactive
same,outcome,[8],inactive
same,outcome,[9],inactive
same,outcome,[10],inactive
same,outcome,[11],inactive
same,outcome,[12],inactive
same,outcome,[13],inactive
same,outcome,[14],inactive
same,outcome,[15],inactive
same,outcome,[16],inactive
same,outcome,[17],inactive
same,outcome,[18],inactive
CCOP(=O)(SC(C)CC)N1CCSC1=O (configuration not stated),outcome,[1],inactive
same,outcome,[2],inactive
same,outcome,[4],inactive
same,outcome,[5],inactive
same,outcome,[19],inactive
CCOP(=S)(OCC)Oc1cc(C)nc(C(C)C)n1,outcome,[1],inactive
same,outcome,[2],inactive
same,outcome,[3],inactive
same,AC50,[4],50 µM (active)
same,outcome,[4],inactive
same,AC50,[5],50 µM (active)
same,outcome,[5],inactive
CC(C)N(C(=O)SCC(Cl)=C(Cl)Cl)C(C)C,outcome,[1],inactive
same,outcome,[2],inactive
same,outcome,[6],inactive
same,outcome,[7],inactive
same,AC50,[8],20 µM (active) and 8.68 µM (active)
same,AC50,[9],11.9 µM (active)
same,outcome,[9],inactive
same,AC50,[10],20 µM (active) and 15 µM (active)
same,AC50,[11],20 µM (active) and 7.81 µM (active)
same,AC50,[12],5.79 µM (active)
same,outcome,[12],inactive
same,AC50,[13],10.2 µM (active) and 9.26 µM (active)
same,AC50,[14],11.5 µM (active) and 5.51 µM (active)
same,AC50,[15],25.7 µM (active) and 20 µM (active)
same,outcome,[16],inactive
same,AC50,[17],20 µM (active) and 15 µM (active)
same,AC50,[18],20 µM (active) and 19 µM (active)
same,outcome,[4],inactive
same,AC50,[5],24.4 µM (active)
C#CC(C)(C)NC(=O)c1cc(Cl)cc(Cl)c1,outcome,[1],inactive
same,outcome,[2],inactive
same,outcome,[19],inactive
CC1(C(=O)Nc2ccc(O)c(Cl)c2Cl)CCCCC1,outcome,[1],inactive
same,outcome,[2],inactive
same,outcome,[19],inactive
CCOP(=S)(Oc1cnc(C(C)(C)C)nc1)OC(C)C (configuration not stated),outcome,[1],inactive
same,outcome,[2],inactive
same,outcome,[6],inactive
same,outcome,[7],inactive
same,AC50,[8],29.4 µM (active)
same,outcome,[9],inactive
same,AC50,[10],35.6 µM (active)
same,outcome,[11],inactive
same,AC50,[12],20 µM (active)
same,AC50,[13],28 µM (active)
same,AC50,[14],20 µM (active)
same,AC50,[15],24.6 µM (active)
same,outcome,[16],inactive
same,AC50,[17],26.9 µM (active)
same,AC50,[18],31 µM (active)
same,AC50,[4],12.2 µM (active)
same,outcome,[4],inactive
same,AC50,[5],89.1 µM (active) and 12.9 µM (active)
CC(C)[C@H](C(=O)O[C@H](C#N)c1cccc(Oc2ccccc2)c1)c1ccc(Cl)cc1,outcome,[1],inactive
same,outcome,[2],inactive
same,AC50,[6],0.928 µM (active)
same,outcome,[7],inactive
same,outcome,[8],inactive
same,outcome,[9],inactive
same,AC50,[10],0.958 µM (active)
same,outcome,[11],inactive
same,outcome,[12],inactive
same,outcome,[13],inactive
same,AC50,[14],0.0691 µM (active)
same,AC50,[15],0.962 µM (active)
same,outcome,[16],inactive
same,AC50,[17],4.36 µM (active)
same,AC50,[18],1.01 µM (active)
same,AC50,[4],3.13 µM (active)
same,AC50,[5],5.46 µM (active)
